Measurements as given in publication PMC12548414.
Among all 1,600 compounds or so, about 20 (1%) showed an effect of 50% or more. Only a selection was taken, and strong results are over-represented in it overall.

Each molecule was assayed on T1, E. coli pLC1021 (luc-trpAt trans-translation reporter). Conditions: reporter signal, KKL-35 = 100%; rise means trans-translation inhibition; 2 h, 20 µM.
T1 construct: pLC1021 luc-trpAt reporter strain
Design: species or system Escherichia coli pLC1021; luc-trpAt non-stop luciferase reporter; luminescence rises when trans-translation is inhibited; normalized to KKL-35 and DMSO
Method in brief: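 Luminescence (560 nm, 10 min after Bright-Glo) reports luciferase that escapes trans-translation tagging, measured after 2 h room-temperature treatment with 20 µM compound. Each plate was scaled between DMSO (negative) and 20 µM KKL-35 (positive) controls. Compounds scoring one standard deviation above the median counted as positive; at least two biological repeats.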

SMILES	% activation
CCOC(=O)c1ccc(NC(S)=Nc2ccc(Oc3ccccc3)cc2)cc1 [KKL-1317]	0%
Brc1cncc(-c2cc(NCCCn3ccnc3)nc(-c3ccccc3)n2)c1 [KKL-1784]	0%
O=C(Nc1ccc(Cl)cc1)Nc1ccc(F)c(F)c1 [KKL-1350]	0%
COc1cccc(-c2cc(CC3(O)CCN(Cc4[nH]c5ccc(C)cc5c4C)CC3)on2)c1 [KKL-0315]	0%
Cc1oc(-c2ccc3ccccc3c2)nc1CN1CCN(c2cnccn2)CC1 [KKL-0659]	0%
Cc1nn2c(O)cc(C(C)(C)C)nc2c1-c1ccccc1 [KKL-0891]	17%
CCc1c(C)c2ccc(OCC(=O)OC)c(C)c2oc1=O [KKL-1278]	0%
Cc1ccc(Cl)cc1N=C1C=C(NS(=O)(=O)c2cccs2)c2ccccc2C1=O [KKL-1115]	0%
COC(=O)COc1ccc(NC(=O)c2ccccc2Br)cc1 [KKL-1572]	0%
COCc1nnc(NC(=O)c2nnn(-c3ccccc3F)c2C)s1 [KKL-0547]	0%
Cc1cc(C)nc(/N=C(\N)Nc2cc(Cl)ccc2Oc2ccccc2)n1 [KKL-0289]	0%
CCCOC(=O)CSc1nnc(-c2cc(OC)c(OC)c(OC)c2)o1 [KKL-1095]	0%
O=C(NCc1ccco1)N1CCN(Cc2ccc(Cl)s2)CC1 [KKL-1727]	3%
O=C(Nc1ccc2c(c1)CN(C(=O)/C=C/c1cccs1)CC2)c1ccncc1 [KKL-0616]	0%
Cc1cc(Nc2ccccc2)n(-c2nc3ccccc3[nH]2)n1 [KKL-0835]	21%
O=C(CC12CC3CC(CC(C3)C1)C2)Nc1cccc(C(F)(F)F)c1 [KKL-1282]	0%
CC(C)c1noc(N2CCC(C(C)Oc3cnc(-c4ccc(S(C)(=O)=O)c(F)c4)cn3)CC2)n1 (stereo not shown) [KKL-1810]	0%
O=C(C=Cc1ccco1)N1CCN(Cc2ccc3c(c2)OCO3)CC1 [KKL-1821]	0%
CCC(C)c1ccc(O)c(NC(=S)NC(=O)c2ccc(-c3ccc(Cl)cc3)o2)c1 (stereo not shown) [KKL-0745]	0%
CCC(C)c1ccc(O)c(NC(=S)NC(=O)c2cncc(Br)c2)c1 (stereo not shown) [KKL-0711]	3%
CCN1CCN(c2cc3c(cc2F)c(=O)c(C(=O)O)cn3C2CC2)CC1 [KKL-0903]	6%
CCC(C)NCCCOc1ccc(Cl)c2ccccc12 (stereo not shown) [KKL-1428]	0%
CCC(OC(C)=O)c1ccc(OC(C)=O)c(OC)c1 (stereo not shown) [KKL-0758]	7%
CC(C)c1ccc(OCC(=O)NNC(=S)NC(=O)c2ccco2)c(Br)c1 [KKL-0743]	24%
CC1CN(c2ccc([N+](=O)[O-])cc2)CCN1C(=O)c1cccc(Br)c1 (stereo not shown) [KKL-1355]	0%

SMILES	% activation
Cc1c(C(=O)NC(=S)Nc2ccc(Oc3ccc(Cl)cc3)cc2)cccc1[N+](=O)[O-] [KKL-0735]	17%
NC1CCc2nc(-c3ccncc3)nc(Nc3ccc(C(F)(F)F)cc3)c2C1 (stereo not shown) [KKL-0539]	620%
CC(C)(C)c1cc(Cl)ccc1OCCCCn1ccnc1 [KKL-1305]	5%
Cc1ccc(NCCC(=O)c2ccc([N+](=O)[O-])cc2)cc1C [KKL-0401]	14%
c1cn(CCCNc2nncc(-c3ccc(C4CCCCC4)cc3)n2)cn1 [KKL-1171]	8%
CN1CCN(c2cc(-c3ccc(F)cc3)nc(-c3ccncc3)n2)CC1 [KKL-1844]	0%
Cc1c(C(=O)Oc2cccc3cccnc23)cccc1[N+](=O)[O-] [KKL-0952]	8%
Cc1sc2nc(C(C)C)n(C3CCN(C(=O)c4ccncc4)CC3)c(=O)c2c1C [KKL-0464]	14%
Cc1cc([N+](=O)[O-])ccc1NC(=O)CN1C2CCC1CC(NC(=O)NC13CC4CC(CC(C4)C1)C3)C2 (stereo not shown) [KKL-1619]	0%
Cc1nc2ccccn2c1C(=O)Nc1ccc(C(C)(C)C)cc1 [KKL-1770]	0%
CCOc1ccc2nc(NC(=O)c3ccccn3)sc2c1 [KKL-0810]	0%
Cc1nn(-c2ccccc2)c2c1C(c1ccc(O)c(O)c1)N1C(=N2)C(Nc2ccccc2)=Nc2ccccc21 (stereo not shown) [KKL-0996]	0%
CC(C)(C)c1cc(NCCCn2ccnc2)n2ncc(-c3ccc(Cl)cc3)c2n1 [KKL-1011]	9%
O=C(CSc1ccccc1)Nc1ccc(-c2nc3ccccc3c(=O)o2)cc1 [KKL-0595]	1%
O=C(Nc1ccc(F)cc1)NC1CCCCCCC1 [KKL-1335]	0%
COc1cc2cc(-c3nc4ccccc4[nH]3)c(N)nc2cc1OC [KKL-0395]	22%
C#CCOc1cccc(CN2CCn3cccc3C2CC)c1 (stereo not shown) [KKL-0516]	0%
CCC(NC(=O)c1cnc(C(C)(C)C)nc1)c1ccc(F)cc1 (stereo not shown) [KKL-0932]	5%
COc1ccccc1CN1CCCCC1C(=O)Nc1ccc(-n2cccn2)cc1 (stereo not shown) [KKL-0494]	3%
CC12CC3CC(C)(C1)CC(CNCc1ccccc1O)(C3)C2 [KKL-1484]	3%
Oc1ccc(Br)c2cccnc12 [KKL-0093]	371%
N#CCc1ccc(NC(=O)/C=C/c2ccc([N+](=O)[O-])o2)cc1 [KKL-1204]	0%
Cc1ccccc1CN1CC[C@@H]2[C@H](C1)[C@@H](c1ccc(F)cc1)CN2C(=O)C(C)C [KKL-1218]	2%
Cc1ccc(-n2cc(CNCCCn3ccnc3)c(-c3cccc(C)c3)n2)cc1 [KKL-0662]	0%
